Laboratory results as given in PubChem BioAssay (EPA / NIEHS).
Inconclusive results are not listed. The source holds several records for some structures; these can differ, active in one and inactive in another. The source made the active and inactive calls. Rule for the calls, unless noted: active = hit-call score of the fitted dose curve at least 0.9, where 1 is the maximum; inactive = score below 0.9.

Legend:
[1] = ATG_BRE_CIS: Attagene CIS-FACTORIAL HepG2 Assay for human Bone Morphogenetic Protein (BMP) Response Element (BRE) (AID 2282933); conditions: HepG2 BMP response element reporter, Attagene transcription factor profiling; actives raise or lower the signal
Summary of the method: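 Gain- or loss-of-signal was derived by bidirectional fitting against DMSO controls. The signal came from reporter mRNA, measured by RT-PCR and capillary electrophoresis, in HepG2 cells transiently carrying multiple reporter units and dosed for 24 h.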

[2] = ATG_E_Box_CIS: Attagene CIS-FACTORIAL HepG2 Assay for human Enhancer Box (E-box) (AID 2282936); conditions: HepG2 E-box cis-reporter transcription, actives raise or lower the signal
Summary of the method: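 First, HepG2 cells receive multiple cis-regulated reporter constructs by transient transfection. Next, chemicals are applied for 24 h. Finally, reporter mRNA is quantified via RT-PCR and capillary electrophoresis, with DMSO as baseline.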

[3] = ATG_FoxO_CIS: Attagene CIS-FACTORIAL HepG2 Assay for human Forkhead box O (FoxO) (AID 2282943); conditions: HepG2 Attagene cis-reporter, FoxO element, mRNA; actives raise or lower the signal
Summary of the method: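 Transfected HepG2 reporter cells exposed to test chemical for 24 h; reporter RNA measured by reverse transcription, PCR and fluorescent capillary electrophoresis; curves fitted for increases and decreases against DMSO.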

[4] = ATG_GRE_CIS: Attagene CIS-FACTORIAL HepG2 Assay for human Glucocorticoid Response Elements (GRE) (AID 2282947); conditions: HepG2 GRE cis-reporter, Attagene multiplex mRNA; actives raise or lower the signal
Summary of the method: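 Endogenous transcription factor activity is read through cis-element reporter constructs transiently transfected into HepG2 cells. After 24 h treatment, labelled RT-PCR products are resolved by capillary electrophoresis; DMSO sets baseline for bidirectional curve fitting.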

[5] = ATG_PBREM_CIS: Attagene CIS-FACTORIAL HepG2 Assay for human Phenobarbital-responsive Enhancer Module (PBREM) (AID 2282955); conditions: HepG2 PBREM cis-reporter, Attagene multiplexed transcription; actives raise or lower the signal
Summary of the method: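 Fluorescence of labelled reporter cDNA fragments, resolved by capillary electrophoresis, gives mRNA induction in transfected HepG2 cells treated for 24 h; DMSO serves as negative control and baseline.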

[6] = ATG_Sox_CIS: Attagene CIS-FACTORIAL HepG2 Assay for human SRY-box transcription factor (SOX) (AID 2282960); conditions: HepG2 Attagene cis-factorial SOX reporter, mRNA; actives raise or lower the signal
Summary of the method: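 Transient MRTU transfection of HepG2; 24 h compound incubation; TriZol RNA, oligo(dT) RT, PCR, 6-FAM primer extension, HpaI cut, CE. Bidirectional fit, DMSO = baseline.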

[7] = target: X-box-binding protein 1 (Homo sapiens) (UniProt P17861); test: ATG_Xbp1_CIS: Attagene CIS-FACTORIAL HepG2 Assay for human X-box Binding Protein 1 (XBP1) (AID 2282972); conditions: HepG2 XBP1 cis-element reporter, Attagene multiplex; actives raise or lower the signal
X-box-binding protein 1 (Homo sapiens), sequence (P17861 whole entry, looked up): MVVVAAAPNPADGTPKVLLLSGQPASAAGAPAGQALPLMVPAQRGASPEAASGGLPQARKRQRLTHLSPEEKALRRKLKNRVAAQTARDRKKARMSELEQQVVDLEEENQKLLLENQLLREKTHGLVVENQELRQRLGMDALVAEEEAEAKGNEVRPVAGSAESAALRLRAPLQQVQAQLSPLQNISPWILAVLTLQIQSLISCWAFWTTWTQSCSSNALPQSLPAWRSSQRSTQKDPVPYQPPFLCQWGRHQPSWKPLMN
Summary of the method: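 HepG2, transient MRTU transfection (cis-promoter driven), 24 h compound exposure. Total RNA → oligo(dT) RT → PCR → 6-FAM labeling → HpaI cut → CE. Bidirectional fit vs DMSO.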

[8] = ATG_M_06_TRANS: Attagene TRANS-FACTORIAL HepG2 Assay for M06 Transcription Factor (Internal Marker) (AID 2282983; active = hit-call score of the fitted dose curve at least 0.9, where 1 is the maximum;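 note: reporter transcript level by RT-PCR then capillary electrophoresis fluorescence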); conditions: HepG2 Attagene TRANS M06 internal marker reporter
Summary of the method: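 Cells: HepG2, transient multi-reporter transfection. Exposure: 24 h. Detection: RT-PCR, 6-FAM labelling, HpaI digestion (2 h, 37 °C), capillary electrophoresis. Baseline: DMSO.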

[9] = target: Nuclear respiratory factor 1 (Homo sapiens) (UniProt Q16656); test: ATG_NRF1_CIS: Attagene CIS-FACTORIAL HepG2 Assay for human Nuclear Respiratory Factor 1 (NRF1) Orphan Gene (AID 2282987); conditions: HepG2 NRF1 cis-element reporter, Attagene multiplex; actives raise or lower the signal
Nuclear respiratory factor 1 (Homo sapiens), sequence (Q16656 whole entry, looked up, the tested form may be a part): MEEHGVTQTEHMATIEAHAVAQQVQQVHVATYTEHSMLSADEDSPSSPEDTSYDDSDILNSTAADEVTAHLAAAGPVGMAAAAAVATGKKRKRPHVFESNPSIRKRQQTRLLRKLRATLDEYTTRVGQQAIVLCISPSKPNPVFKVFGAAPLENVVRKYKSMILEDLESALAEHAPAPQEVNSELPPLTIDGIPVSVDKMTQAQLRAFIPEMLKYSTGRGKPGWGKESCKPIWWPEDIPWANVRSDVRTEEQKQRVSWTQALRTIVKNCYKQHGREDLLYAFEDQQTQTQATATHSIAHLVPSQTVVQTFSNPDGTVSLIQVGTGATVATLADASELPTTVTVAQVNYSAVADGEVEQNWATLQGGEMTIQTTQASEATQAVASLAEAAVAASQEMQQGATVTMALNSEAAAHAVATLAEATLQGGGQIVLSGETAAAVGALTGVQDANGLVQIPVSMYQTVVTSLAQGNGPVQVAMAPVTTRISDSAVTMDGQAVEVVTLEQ
Summary of the method: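 Fluorescence intensity of labelled reporter cDNA fragments, resolved by capillary electrophoresis, served as readout for NRF1 cis-element activity. Transiently transfected HepG2 cells were dosed for 24 hours; activity in either direction was fitted against DMSO negative control.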

[10] = target: Peroxisome proliferator-activated receptor gamma (Homo sapiens) (UniProt P37231); test: ATG_PPARg_TRANS: Attagene TRANS-FACTORIAL HepG2 Assay for human Peroxisome Proliferator-activated Receptor-gamma (PPARg) (AID 2283007; active = hit-call score of the fitted dose curve at least 0.9, where 1 is the maximum)
Peroxisome proliferator-activated receptor gamma (Homo sapiens), sequence (P37231 whole entry, looked up, the tested form may be a part): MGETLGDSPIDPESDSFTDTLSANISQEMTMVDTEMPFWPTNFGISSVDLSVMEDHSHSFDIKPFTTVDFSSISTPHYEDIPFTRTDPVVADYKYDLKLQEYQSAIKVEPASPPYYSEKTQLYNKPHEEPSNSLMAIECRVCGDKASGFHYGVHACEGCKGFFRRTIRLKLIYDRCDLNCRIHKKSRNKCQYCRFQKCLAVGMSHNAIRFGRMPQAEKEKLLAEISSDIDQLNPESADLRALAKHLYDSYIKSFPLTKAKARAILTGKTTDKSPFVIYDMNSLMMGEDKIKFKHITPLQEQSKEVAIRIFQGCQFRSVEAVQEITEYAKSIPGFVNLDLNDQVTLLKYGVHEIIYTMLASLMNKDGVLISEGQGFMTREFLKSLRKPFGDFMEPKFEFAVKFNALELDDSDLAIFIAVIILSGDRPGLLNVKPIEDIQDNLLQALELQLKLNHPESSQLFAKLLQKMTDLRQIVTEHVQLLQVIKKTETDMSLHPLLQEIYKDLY
Summary of the method: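 A TRANS-format multiplexed reporter assay measures activity of an exogenous chimeric NR-Gal4 protein in HepG2 cells. After 24 h of chemical exposure, reporter transcripts are amplified, fluorescently labelled and sized by capillary electrophoresis, with gain of signal scored against DMSO.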

[11] = target: Nuclear receptor subfamily 1 group I member 2 (Homo sapiens) (UniProt O75469); test: ATG_PXR_TRANS: Attagene TRANS-FACTORIAL HepG2 Assay for human Pregnane X Receptor (PXR) (AID 2283008; active = hit-call score of the fitted dose curve at least 0.9, where 1 is the maximum)
Nuclear receptor subfamily 1 group I member 2 (Homo sapiens), sequence (O75469 whole entry, looked up, the tested form may be a part): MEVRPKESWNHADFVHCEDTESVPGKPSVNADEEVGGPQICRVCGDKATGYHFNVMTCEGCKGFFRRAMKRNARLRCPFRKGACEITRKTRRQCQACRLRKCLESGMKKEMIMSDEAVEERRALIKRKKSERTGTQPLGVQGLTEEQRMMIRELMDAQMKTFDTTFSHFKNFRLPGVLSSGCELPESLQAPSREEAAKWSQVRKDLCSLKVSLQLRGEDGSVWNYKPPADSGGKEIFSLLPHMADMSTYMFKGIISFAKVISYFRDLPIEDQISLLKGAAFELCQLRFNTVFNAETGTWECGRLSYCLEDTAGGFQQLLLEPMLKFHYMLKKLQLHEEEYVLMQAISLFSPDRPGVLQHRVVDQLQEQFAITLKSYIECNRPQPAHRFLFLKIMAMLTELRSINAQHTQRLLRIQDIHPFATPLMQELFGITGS
Summary of the method: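 Read-out is fluorescence of labelled reporter cDNA fragments separated by capillary electrophoresis after RT-PCR and HpaI digestion. Source: HepG2 cells carrying PXR-GAL4/UAS reporter constructs, treated 24 h; activity fitted upward relative to DMSO.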

[12] = target: human Retinoid X Receptor beta (RXRb), RXRB (gene 6257) (UniProt P28702); test: ATG_RXRb_TRANS: Attagene TRANS-FACTORIAL HepG2 Assay for human Retinoid X Receptor beta (RXRb) (AID 2283013; active = hit-call score of the fitted dose curve at least 0.9, where 1 is the maximum)
human Retinoid X Receptor beta (RXRb), RXRB (gene 6257), sequence (P28702 whole entry, looked up): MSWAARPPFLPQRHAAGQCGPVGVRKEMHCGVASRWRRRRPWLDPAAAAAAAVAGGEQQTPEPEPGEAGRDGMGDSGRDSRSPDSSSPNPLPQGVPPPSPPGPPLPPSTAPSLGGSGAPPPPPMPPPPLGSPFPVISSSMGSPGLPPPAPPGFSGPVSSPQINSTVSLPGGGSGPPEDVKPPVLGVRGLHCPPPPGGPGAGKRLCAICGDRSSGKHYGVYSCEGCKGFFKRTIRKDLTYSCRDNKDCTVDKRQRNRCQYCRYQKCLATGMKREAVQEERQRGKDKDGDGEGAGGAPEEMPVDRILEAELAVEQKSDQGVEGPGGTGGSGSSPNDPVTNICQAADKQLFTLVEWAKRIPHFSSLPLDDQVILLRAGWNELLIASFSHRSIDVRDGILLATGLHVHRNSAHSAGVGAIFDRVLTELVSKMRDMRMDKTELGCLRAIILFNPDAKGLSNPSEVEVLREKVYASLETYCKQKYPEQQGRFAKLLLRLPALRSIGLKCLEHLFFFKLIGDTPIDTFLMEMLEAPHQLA
Summary of the method: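 Multiplexed TRANS reporter assay in HepG2; 24 h dosing; reporter mRNA by RT-PCR/CE fluorescence; gain-of-signal relative to DMSO.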

[13] = ATG_PPRE_CIS: Attagene CIS-FACTORIAL HepG2 Assay for human Peroxisome Proliferator-activated Response Element (PPRE) (AID 2282958); conditions: HepG2 PPRE cis-element reporter, Attagene transcription factor profiling; actives raise or lower the signal
Summary of the method: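 Cells are first transfected transiently with the multiplexed reporter library, then dosed for 24 h. Total RNA is reverse-transcribed, amplified, fluorescently end-labeled and HpaI-cut before capillary electrophoresis; activity is fitted bidirectionally against DMSO controls.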

[14] = ATG_SREBP_CIS: Attagene CIS-FACTORIAL HepG2 Assay for human Sterol Regulatory Element Binding (SREBP) (AID 2282962); conditions: HepG2 Attagene cis-factorial SREBP reporter, mRNA; actives raise or lower the signal
Summary of the method: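 Transfected HepG2 (cis-regulated reporter library, endogenous TFs) → compound 24 h → total RNA → oligo(dT) RT → reporter-specific PCR → FAM primer extension, HpaI cut → CE fluorescence. Fit bidirectional vs DMSO.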

[15] = ATG_NFI_CIS: Attagene CIS-FACTORIAL HepG2 Assay for human Nuclear Factor I (NFI) (AID 2282989); conditions: HepG2 cis-regulatory reporter, NFI response element transcription; actives raise or lower the signal
Summary of the method: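 After transient transfection of HepG2 with cis-promoter reporter constructs and 24 h dosing, RNA is reverse-transcribed, amplified, 6-FAM end-labelled and HpaI-digested before capillary analysis. Bidirectional curve fitting against DMSO.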

[16] = target: Retinoic acid receptor RXR-alpha (Homo sapiens) (UniProt P19793); test: ATG_RXRa_TRANS: Attagene TRANS-FACTORIAL HepG2 Assay for human Retinoid X Receptor alpha (RXRa) (AID 2283012; active = hit-call score of the fitted dose curve at least 0.9, where 1 is the maximum)
Retinoic acid receptor RXR-alpha (Homo sapiens), sequence (P19793 whole entry, looked up, the tested form may be a part): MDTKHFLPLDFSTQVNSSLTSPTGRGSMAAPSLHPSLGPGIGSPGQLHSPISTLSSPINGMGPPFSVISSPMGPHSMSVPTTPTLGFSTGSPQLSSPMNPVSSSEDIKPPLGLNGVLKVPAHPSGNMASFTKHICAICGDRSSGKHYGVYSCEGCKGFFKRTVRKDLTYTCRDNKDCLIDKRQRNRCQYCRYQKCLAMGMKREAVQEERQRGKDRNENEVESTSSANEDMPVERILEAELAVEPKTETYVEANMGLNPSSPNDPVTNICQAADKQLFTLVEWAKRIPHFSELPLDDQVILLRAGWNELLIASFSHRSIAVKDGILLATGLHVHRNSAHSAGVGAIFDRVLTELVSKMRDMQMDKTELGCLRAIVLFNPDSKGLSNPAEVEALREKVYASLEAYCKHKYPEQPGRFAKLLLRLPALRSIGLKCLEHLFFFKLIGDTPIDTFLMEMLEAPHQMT
Summary of the method: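 Cells (HepG2) carried transiently transfected GAL4-responsive reporter units. Following a 24 h chemical incubation, reporter mRNA induction was read via RT-PCR fragment analysis; DMSO served as negative control and baseline.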

[17] = target: Cellular tumor antigen p53 (Homo sapiens) (UniProt P04637); test: TOX21_p53_BLA_p3_ratio: Tox21 HCT-116 p53 Agonism Beta-lactamase Assay, Ratio, Phase 3 (AID 2283596; active = hit-call score of the fitted dose curve at least 0.9, where 1 is the maximum)
Cellular tumor antigen p53 (Homo sapiens), sequence (P04637 whole entry, looked up): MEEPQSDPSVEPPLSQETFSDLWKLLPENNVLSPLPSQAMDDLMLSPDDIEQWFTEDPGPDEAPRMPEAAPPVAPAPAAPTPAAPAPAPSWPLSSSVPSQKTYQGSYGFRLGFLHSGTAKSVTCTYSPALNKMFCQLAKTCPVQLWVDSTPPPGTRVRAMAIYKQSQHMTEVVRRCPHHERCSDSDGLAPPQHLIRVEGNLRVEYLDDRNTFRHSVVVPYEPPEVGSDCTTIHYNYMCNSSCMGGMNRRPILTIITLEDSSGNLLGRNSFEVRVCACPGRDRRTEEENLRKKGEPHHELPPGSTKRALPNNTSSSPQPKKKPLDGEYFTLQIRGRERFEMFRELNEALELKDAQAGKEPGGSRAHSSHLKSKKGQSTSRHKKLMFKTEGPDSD
Summary of the method: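 HCT116 p53-bla cells (4000/well) given compound in DMSO (217-fold dilution) after 5 h, incubated 16 h at 37C. CCF4-AM substrate 2 h at room temperature; 460/530 nm emission ratio, gain fitted against DMSO.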

[18] = target: Cellular tumor antigen p53 (Homo sapiens) (UniProt P04637); test: TOX21_p53_BLA_p5_ratio: Tox21 HCT-116 p53 Agonism Beta-lactamase Assay, Ratio, Phase 5 (AID 2283599; active = hit-call score of the fitted dose curve at least 0.9, where 1 is the maximum)
Summary of the method: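 HCT-116 p53-bla cells (4000/well) plated 5 h, dosed with compound (217-fold DMSO dilution) for 16 h at 37 C; CCF4-AM substrate 2 h at room temperature. Activity is the 460/530 nm emission ratio (405 nm excitation), fitted in gain-of-signal direction versus DMSO.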

[19] = target: Cellular tumor antigen p53 (Homo sapiens) (UniProt P04637); test: TOX21_p53_BLA_p4_ratio: Tox21 HCT-116 p53 Agonism Beta-lactamase Assay, Ratio, Phase 4 (AID 2283601; active = hit-call score of the fitted dose curve at least 0.9, where 1 is the maximum)
Summary of the method: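 HCT-116 p53 beta-lactamase reporter cells (4000/well) preincubated 5 h, then compound (217-fold dilution of DMSO stock) for 16 h at 37C. CCF4-AM substrate added 2 h at room temperature; 460/530 nm emission ratio fitted upward versus DMSO.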

[20] = target: Hepatocyte nuclear factor 4-alpha (Homo sapiens) (UniProt P41235); test: ATG_HNF4a_TRANS: Attagene TRANS-FACTORIAL HepG2 Assay for human Hepatocyte Nuclear Factor 4 alpha (HNF4a) (AID 2282982; active = hit-call score of the fitted dose curve at least 0.9, where 1 is the maximum); conditions: HepG2 HNF4a transactivation reporter, mRNA readout
Hepatocyte nuclear factor 4-alpha (Homo sapiens), sequence (P41235 whole entry, looked up, the tested form may be a part): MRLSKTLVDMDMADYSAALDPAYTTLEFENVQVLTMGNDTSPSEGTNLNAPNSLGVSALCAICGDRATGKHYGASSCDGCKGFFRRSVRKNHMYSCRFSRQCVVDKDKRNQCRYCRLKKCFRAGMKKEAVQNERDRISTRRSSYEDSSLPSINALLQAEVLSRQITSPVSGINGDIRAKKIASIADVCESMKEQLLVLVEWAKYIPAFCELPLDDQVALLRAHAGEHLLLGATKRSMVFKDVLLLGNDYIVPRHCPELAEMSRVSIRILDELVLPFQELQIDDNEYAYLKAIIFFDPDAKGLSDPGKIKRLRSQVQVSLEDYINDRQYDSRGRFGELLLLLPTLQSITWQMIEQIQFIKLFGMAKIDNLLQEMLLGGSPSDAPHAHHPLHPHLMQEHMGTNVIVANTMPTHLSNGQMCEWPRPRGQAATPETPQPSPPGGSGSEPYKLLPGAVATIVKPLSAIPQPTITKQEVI
Summary of the method: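 Gain-of-signal mRNA induction, relative to DMSO vehicle, was read after 24 h compound treatment of HepG2 cells bearing transfected GAL4-UAS reporters. Detection used RT-PCR, 6-FAM primer extension and capillary electrophoresis.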

Measured: AC50

COC(=O)c1ccccc1S(=O)(=O)NC(=O)Nc1nc(C)cc(C)n1
not listed: [13] | [14] | [15] | [16] | [17] | [18] | [19] | [20]
inactive: all other assays above

CC1CCCC1.[C-]#[O+].[C-]#[O+].[C-]#[O+].[Mn]
active: [2] 16.8 µM
not listed: [8] | [9] | [10] | [20]
inactive: all other assays above

O=C1Nc2ccc(Cl)cc2C(c2ccccc2)=NC1O (stereo not drawn)
inactive: [1] | [2] | [3] | [5] | [13] | [14] | [7] | [8] | [10] | [11] | [16] | [12] | [17] | [18] | [19]
active: [18] 77.3 µM | [19] 86.7 µM

N#Cc1cc(I)c(O)c(I)c1
active: [13] 29.1 µM | [7] 33.6 µM | [10] 10.7 µM | [17] 6.09 µM | [18] 55.8 µM | [19] 13.9 µM
not listed: [8] | [9] | [12] | [14]
inactive: all other assays above

C=CC(=O)OC
not listed: [4] | [10] | [11] | [16] | [17] | [18]
inactive: all other assays above

Cc1ccc(OP(=O)(Oc2ccc(C)cc2)Oc2ccc(C)cc2)cc1 (tested in a mixture with another compound)
active: [10] 1.85 µM | [11] 596 nM
not listed: [5] | [12] | [15] | [20]
inactive: all other assays above

COc1cc(OC)nc(Oc2cccc(Oc3nc(OC)cc(OC)n3)c2C(=O)O)n1
not listed: [4] | [8] | [15] | [16] | [19] | [20]
inactive: all other assays above

Nc1ccc([N+](=O)[O-])cc1N
not listed: [4] | [5] | [6] | [9] | [15]
inactive: all other assays above

BrCBr
not listed: [7] | [8] | [10] | [11] | [12] | [14] | [16]
inactive: all other assays above
